# PubChem BioAssay (EPA / NIEHS)
# Results filed as inconclusive are left out. Activity calls are given as the source filed them. Rule for the calls, unless noted: active = hit-call score of the fitted dose curve at least 0.9, where 1 is the maximum; inconclusive = response in the unintended direction; inactive = score below 0.9.
# Assays:
# [1] = IUF_NPC1_cytotoxicity_72hr: Cytotoxicity Assessment at 72 hours in the Leibniz Research Institute for Environmental Medicine (IUF) Neural Progenitor Cell Proliferation Assay (NPC1) (AID 2284332);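 note: rising LDH signal means more cytotoxicity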
# Summary of the method: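 Readout is fluorescence from LDH-dependent resazurin conversion, sampled from culture medium after compound contact lasting 72 h. Each well holds one 0.25-0.35 mm human progenitor sphere kept at 37C, 5% CO2 with EGF and FGF.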
# [2] = CCTE_Mundy_HCI_iCellGluta_NOG_NeuronCount: CCTE's Neurite Outgrowth Assay in iCellGluta cells for Neuron Count, Mundy Lab (AID 2284340);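 note: cells fixed about 48 h after compound addition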
# Summary of the method: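 Neuron count read by automated high-content imaging of Hoechst 33342 and betaIII-tubulin/Alexa Fluor-488 labelling in human iPSC glutamatergic neurons. Activity fitted relative to DMSO.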
# [3] = CCTE_Mundy_HCI_iCellGluta_NOG_NeuriteCount: CCTE's Neurite Outgrowth Assay in iCellGluta cells for Neurite Count, Mundy Lab (AID 2284342);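 note: chemical exposure about 48 hours starting 2 hours after plating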
# [4] = CCTE_Deisenroth_H295R-HTRF_384WELL_ESTRADIOL: CCTE's H295R-HTRF Assay Evaluation of Estradiol Concentration, Deisenroth Lab (AID 2284361; active = hit-call score of the fitted dose curve at least 0.9, where 1 is the maximum; inactive = score below 0.9); conditions: actives raise or lower the signal
# Summary of the method: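 Estradiol secreted into medium by H295R adrenocortical cells, quantified by HTRF after 48 h dosing over a nine-point 0.001 - 100 uM final range; gain or loss versus DMSO. Parallel ATP-luminescence viability readout; n=5 experiments.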
# [5] = CCTE_Deisenroth_H295R-HTRF_384WELL_TESTOSTERONE: CCTE's H295R-HTRF Assay Evaluation of Testosterone Concentration, Deisenroth Lab (AID 2284373; active = hit-call score of the fitted dose curve at least 0.9, where 1 is the maximum; inactive = score below 0.9); conditions: actives raise or lower the signal
# Summary of the method: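 H295R cells were acclimated 24 h, then exposed 48 h to nine concentrations (0.001–100 uM final) in technical triplicate, n=5. Testosterone in conditioned medium was measured by HTRF (em 620/665 nm). Fitting was bidirectional versus DMSO; CellTiter-Glo viability ran on the same plates.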
# [6] = CCTE_Deisenroth_H295R-HTRF_384WELL_CTOX: Cytotoxicity Assessment in CCTE's H295R-HTRF Assay, Deisenroth Lab (AID 2284380)
# Summary of the method: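 Luminescent ATP viability readout (CellTiter-Glo 2.0), multiplexed on plates used for hormone sampling, after 48 h chemical exposure. Human H295R cells; final concentrations 0.001–100 uM in nine steps, technical triplicates, five experiments; DMSO baseline.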
# [7] = TAMU_PeakParms_SingleDonor1434_Asystole: Texas A&M University (TAMU) 1.5-hr Human Induced Pluripotent Stem Cell (iPSC)-derived Cardiomyocytes Calcium (Ca+2) Flux Assay for Cardiotoxicity: Asystole (quiescence of beating) (AID 2284328)
# Summary of the method: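 Average Ca2+-flux peak frequency (beats/s) was recorded in single-donor iPSC-derived cardiomyocytes after 90 min exposure (0.2–100 uM final, 0.5% DMSO). Asystole POD set as EC95 against DMSO, no preprocessing.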
# [8] = test system: SERPINA7 (gene 6906); assay: CCTE_GLTED_hTBG: CCTE's human Thyroxine-binding Globulin (TBG) Inhibition Assay, Great Lakes Toxicology and Ecology Division (GLTED) Lab (AID 2284343);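 note: active chemicals lower fluorescence versus DMSO baseline by displacing probe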
# Summary of the method: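 Steps: combine TBG with chemical; incubate 2 hours so that disruptors release ANSA; record fluorescence (380 ex, 475 em). Loss of signal was fitted against DMSO controls.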
smiles,measurement,setting,value
CN(C)C(=S)SSC(=S)N(C)C,AC50,[1],20.5 µM (active)
same,AC50,[2],0.0675 µM (active)
same,AC50,[3],0.0447 µM (active)
CCCCNC(=O)n1c(NC(=O)OC)nc2ccccc21,outcome,[2],inactive
same,outcome,[3],inactive
same,outcome,[4],inactive
same,outcome,[5],inactive
same,AC50,[6],5.92 µM (active)
COc1nc(NC(C)C)nc(NC(C)C)n1,AC50,[4],34.6 µM (active)
same,outcome,[5],inactive
same,outcome,[6],inactive
Oc1ccccc1-c1ccccc1,outcome,[7],inactive
same,AC50,[8],28.1 µM (active)
Cc1cc(Cl)ccc1OCC(=O)O,AC50,[8],59.6 µM (active)
CO/C=C(/C(=O)OC)c1ccccc1Oc1cc(Oc2ccccc2C#N)ncn1,outcome,[1],inactive
same,AC50,[2],66 µM (active)
same,AC50,[3],21.5 µM (active)
CCCCOC(=O)c1ccccc1C(=O)OCCCC,outcome,[1],inactive
same,outcome,[2],inactive
same,outcome,[3],inactive
same,AC50,[8],11.4 µM (active)
Cc1ccc(-c2c(Cl)nc(C#N)n2S(=O)(=O)N(C)C)cc1,outcome,[1],inactive
same,AC50,[2],50 µM (active)
same,AC50,[3],50 µM (active)
same,AC50,[8],33.1 µM (active)
CCOc1cc(Oc2ccc(C(F)(F)F)cc2Cl)ccc1[N+](=O)[O-],outcome,[1],inactive
same,AC50,[2],50 µM (active)
same,AC50,[3],66.4 µM (active)
same,AC50,[8],4.86 µM (active)
C=CCC1=C(C)C(OC(=O)C2C(C=C(C)C)C2(C)C)CC1=O (stereo not given),outcome,[2],inactive
same,outcome,[3],inactive
CCNc1nc(Cl)nc(NC(C)C)n1,AC50,[4],9.8 µM (active)
same,outcome,[5],inactive
same,outcome,[6],inactive
CNC(=O)ON=CC(C)(C)SC,outcome,[7],inactive
same,outcome,[1],inactive
C=CC1(C)OC(=O)N(c2cc(Cl)cc(Cl)c2)C1=O (stereo not given),outcome,[1],inactive
same,outcome,[2],inactive
same,outcome,[3],inactive
CCCCNC(=O)OCC#CI,outcome,[7],inactive
Fc1ccc(Oc2ccnc3cc(Cl)cc(Cl)c23)cc1,AC50,[8],8.16 µM (active)
OC(c1ccc(Cl)cc1)(c1cncnc1)c1ccccc1Cl (stereo not given),AC50,[8],36.5 µM (active)
same,outcome,[4],inactive
same,outcome,[5],inactive
same,outcome,[6],inactive
